Records with an inconclusive call do not appear. Activity calls are given as the source filed them. Unless noted, calls follow the shape of the dose curve; as a rule, active = well fitted curve in the direction sought with a large enough effect in the repeat runs; inconclusive = weak or mixed curves; inactive = no such curve, though single readings can be large; an effect the other way counts as inactive or inconclusive.
Legend:
[1] = qHTS assay to identify small molecule agonists of the vitamin D receptor (VDR) signaling pathway - cell viability counter screen (AID 743224); also: series mostly up to about 63 µM; nearly all actives have a fitted effect of over 50% in size
In short: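 Here cell health was gauged by luminescent ATP detection (CellTiter-Glo, 30 min RT) in VDR-bla cells that had been incubated with test compounds for 16 h at 37C and 5% CO2.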

[2] = qHTS assay to identify small molecule antagonists of the vitamin D receptor (VDR) signaling pathway - cell viability counter screen (AID 743225); also: nearly all actives have a fitted effect of over 50% in size
In short: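 HEK293T VDR-bla; cpd + 1a,25-(OH)2D3 3 nM final, 16 h 37C/5% CO2; B/G FRET substrate 2 h RT; then CellTiter-Glo 30 min RT, luminescence.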

[3] = qHTS assay to identify small molecule agonists of the NFkB signaling pathway (AID 1159509; active = well fitted curve in the direction sought with a large enough effect in the signal ratio in the repeat runs, not every such curve was filed as active; the % refers to the signal ratio; also: series mostly up to about 61 µM)
In short: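 ME-180 NFkB-bla, 2,000 cells/well, overnight plating; cpd pinned in DMSO, 5 h 37 C; B/G FRET substrate 1.5 h RT; ex 405, em 460/530 nm.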

[4] = qHTS assay to identify small molecule agonists of the NFkB signaling pathway - cell viability counter screen (AID 1159515; calls by dose curve; also: series mostly up to about 61 µM; nearly all actives have a fitted effect of over 55% in size)
In short: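 5 hr compound treatment of NFkB-bla ME-180 cells (2,000/well, seeded overnight beforehand), followed by reporter substrate for 1.5 hr. CellTiter-Glo added afterward; luminescence after 30 min RT.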

[5] = qHTS assay to identify small molecule agonists of the endoplasmic reticulum stress response signaling pathway (AID 1159516; active = well fitted activation curve with a large enough effect in the signal ratio in the repeat runs, not every such curve was filed as active; the % refers to the signal ratio)
In short: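 Reporter HeLa cells (ESRE-beta-lactamase) underwent 5 hr compound incubation at 37 C and 5% CO2 in quantitative HTS format. Detection followed 2 hr of FRET substrate loading at room temperature.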

[6] = qHTS assay to identify small molecule antagonists of the retinoid-related orphan receptor gamma (ROR-gamma) signaling pathway - cell viability counter screen (AID 1159520); also: nearly all actives have a fitted effect of over 50% in size
In short: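 Tet-on ROR gamma CHO cells were given compounds for 2 hr, then doxycycline hyclate at 1 uM final, and incubated 16 hr at 37 C. Viability was measured as ATP content by CellTiter-Glo luminescence.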

[7] = biological target: Nuclear receptor ROR-gamma (Homo sapiens) (UniProt P51449); assay: qHTS assay to identify small molecule antagonists of the retinoid-related orphan receptor gamma (ROR-gamma) signaling pathway (AID 1159521; also: nearly all actives have a fitted effect of over 50% in size; also: potency is read from the fitted curve at half-maximal effect)
In short: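 Cells were plated, rested 4 h at 37 C, exposed to compounds for 2 h, then given 1 uM final doxycycline hyclate to induce RORγ expression. After 16 h, ONE-Glo luminescence from the ROR response element reporter was measured.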

[8] = qHTS assay to identify small molecule agonists of the AP-1 signaling pathway - cell viability counter screen (AID 1159525; calls by dose curve; also: nearly all actives have a fitted effect of over 55% in size)
In short: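 AP-1-bla ME-180 cells in Opti-MEM with 0.5% dialyzed FBS, compound exposure 5 h at 37 C in 15-point titration. Viability read in the same wells as ATP content by CellTiter-Glo luminescence, normalised to tetra-n-octylammonium bromide and DMSO controls.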

[9] = qHTS assay to identify small molecule agonists of the AP-1 signaling pathway (AID 1159526; calls by dose curve)
[10] = qHTS assay to identify small molecule agonists of the endoplasmic reticulum stress response signaling pathway - cell viability counter screen (AID 1159517; calls by dose curve)
In short: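 ESRE-bla HeLa cells, 1,500 per well, seeded overnight then treated with compounds for 5 hr at 37 C. After the beta-lactamase read, viability in the same wells is measured by CellTiter-Glo luminescence after 30 min at room temperature.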

Measured: Potency

Cc1nc(-c2ccc(OCC(C)C)c(C#N)c2)sc1C(=O)O
inactive: [1] | [2] | [3] | [4] | [5] | [6] | [7] | [8] | [9]

O=C(CCOCCOCCOCCOCCC(=O)Nc1c(I)cc(I)c(C(=O)O)c1I)Nc1c(I)cc(I)c(C(=O)O)c1I
inactive: [1] | [2] | [3] | [4] | [5] | [6] | [7] | [8] | [9]

CCCCCCCCCCCCI
inactive: [1] | [3] | [4] | [5] | [6] | [7] | [8] | [9]

O=C1C(CCS(=O)c2ccccc2)C(=O)N(c2ccccc2)N1c1ccccc1 (stereo not given)
inactive: [3] | [4] | [10] | [6] | [7] | [8] | [9]

Nc1ccc2cc(S(=O)(=O)O)ccc2c1
inactive: [1] | [2] | [3] | [4] | [5] | [6] | [7] | [8] | [9]

CSc1nc(NC2CC2)nc(NC(C)(C)C)n1
inactive: [1] | [2] | [3] | [4] | [5] | [6] | [7] | [8] | [9]

CC(C)c1cccc(O)c1
inactive: [1] | [2] | [3] | [4] | [5] | [6] | [7] | [8] | [9]

O=C1CC2(CCCC2)CC(=O)N1
inactive: [1] | [2] | [3] | [4] | [5] | [6] | [7] | [8] | [9]

CCC(C)OC(=O)N1CCCCC1CCO (stereo not given)
inactive: [1] | [2] | [3] | [4] | [5] | [6] | [7] | [9]

CO[Si](CCCNCCC[Si](OC)(OC)OC)(OC)OC
inactive: [1] | [2] | [3] | [4] | [5] | [6] | [7] | [8] | [9]

C1C2OC2C2C1C1CC2C2OC12 (stereo not given)
inactive: [1] | [2] | [3] | [4] | [5] | [6] | [7] | [8] | [9]

CC(C)(C)N(CCO)CCO
inactive: [1] | [2] | [3] | [4] | [5] | [6] | [7] | [8] | [9]

CCN(CC)S(=O)(=O)c1ccc(C(=O)O)cc1
inactive: [1] | [3] | [4] | [10] | [6] | [7] | [8] | [9]

CC/C=C\CCCCO
inactive: [1] | [2] | [3] | [4] | [5] | [6] | [7] | [8] | [9]

CCN1CCCC1CNC(=O)c1cc(S(N)(=O)=O)ccc1OC (stereo not given)
active: [7] 54.5 µM
inactive: [1] | [3] | [4] | [10] | [6] | [8] | [9]

OC[C@H]1O[C@@H]2O[C@H]3[C@H](O)[C@@H](O)[C@@H](O[C@H]4[C@H](O)[C@@H](O)[C@@H](O[C@H]5[C@H](O)[C@@H](O)[C@@H](O[C@H]6[C@H](O)[C@@H](O)[C@@H](O[C@H]7[C@H](O)[C@@H](O)[C@@H](O[C@H]8[C@H](O)[C@@H](O)[C@@H](O[C@H]9[C@H](O)[C@@H](O)[C@@H](O[C@H]1[C@H](O)[C@H]2O)O[C@@H]9CO)O[C@@H]8CO)O[C@@H]7CO)O[C@@H]6CO)O[C@@H]5CO)O[C@@H]4CO)O[C@@H]3CO
inactive: [1] | [2] | [3] | [4] | [10] | [6] | [7] | [8] | [9]

CCCCNc1ccccc1
inactive: [1] | [2] | [3] | [4] | [10] | [6] | [7] | [8] | [9]

C=C(C)C1CC=C(C)C(O)C1 (stereo not given)
inactive: [1] | [2] | [3] | [4] | [10] | [6] | [7] | [8] | [9]

CC(C)CCCC(C)NCCC(C)C (stereo not given)
inactive: [1] | [2] | [3] | [4] | [10] | [6] | [7] | [8] | [9]

CC12CCC(CC1=O)C2(C)C (stereo not given)
inactive: [1] | [2] | [3] | [4] | [10] | [6] | [7] | [8] | [9]

C=CC(=O)OCCCCCC
inactive: [1] | [2] | [4] | [5] | [10] | [6] | [8] | [9]

COc1cc(CCC(C)=O)ccc1O
inactive: [1] | [3] | [4] | [10] | [6] | [7] | [8] | [9]

Nc1[nH]c(=O)ncc1F
inactive: [1] | [2] | [3] | [4] | [10] | [6] | [7] | [8] | [9]

CC(C)CCCCCCN
inactive: [1] | [2] | [3] | [4] | [10] | [6] | [7] | [8] | [9]

CCCCCCCCCCCCCCC
inactive: [1] | [2] | [3] | [4] | [10] | [6] | [7] | [8] | [9]

C#CC(O)C(CC)CCCC (stereo not given)
inactive: [1] | [2] | [3] | [4] | [6] | [7] | [8] | [9]

CN(C)CCn1nnnc1SCC1=C(C(=O)O)N2C(=O)[C@@H](NC(=O)Cc3csc(N)n3)[C@H]2SC1
inactive: [1] | [2] | [3] | [4] | [6] | [7] | [8] | [9]

CCN(CC)C(=O)c1ccc(O)c(OC)c1
inactive: [1] | [2] | [3] | [4] | [10] | [6] | [7] | [8] | [9]

COC(=O)C1=C(C)NC(C)=C(C(=O)OCC(C)=O)C1c1ccccc1[N+](=O)[O-] (stereo not given)
inactive: [1] | [3] | [4] | [10] | [6] | [7] | [8] | [9]

CC(C=O)Cc1ccc(C(C)C)cc1 (stereo not given)
inactive: [1] | [2] | [3] | [4] | [10] | [6] | [7] | [8] | [9]

CCOC(=O)Nc1ccc2c(c1)N(C(=O)CCN1CCOCC1)c1ccccc1S2
inactive: [1] | [2] | [3] | [4] | [10] | [6] | [7] | [8] | [9]

CC(C)=CC(=O)O
inactive: [1] | [2] | [3] | [4] | [10] | [6] | [7] | [8] | [9]

C#CC(C)(O)CC(C)C (stereo not given)
inactive: [1] | [2] | [3] | [4] | [6] | [7] | [8] | [9]

O=C(O)c1ccccc1S
inactive: [1] | [2] | [3] | [4] | [10] | [6] | [7] | [9]

Nc1cc(N)cc(C(=O)O)c1
inactive: [1] | [2] | [3] | [4] | [10] | [6] | [7] | [8] | [9]

C=C(C)C(=O)NCCC[N+](C)(C)C
inactive: [1] | [2] | [3] | [4] | [10] | [6] | [7] | [8] | [9]

COC(=O)c1ccc(C(=O)OC)c(C(=O)OC)c1
inactive: [1] | [2] | [3] | [4] | [10] | [6] | [7] | [8] | [9]

NS(=O)(=O)c1cc2c(cc1C(F)(F)F)NC(Cc1ccccc1)NS2(=O)=O (stereo not given)
inactive: [1] | [2] | [3] | [4] | [10] | [6] | [7] | [8] | [9]

COc1nc(C)nc(N)n1
inactive: [1] | [2] | [3] | [4] | [10] | [6] | [7] | [8] | [9]

CCCc1ccccc1O
inactive: [1] | [3] | [4] | [10] | [6] | [7] | [8] | [9]

COC(=O)[C@H]1[C@H]2C[C@@H]3c4[nH]c5cc(OC)ccc5c4CCN3C[C@H]2C[C@@H](OC(=O)COc2ccc(OC)cc2)[C@@H]1OC
inactive: [1] | [2] | [3] | [4] | [6] | [7] | [8] | [9]

CC(C)(O)Cc1ccccc1
inactive: [1] | [2] | [3] | [4] | [10] | [6] | [7] | [8] | [9]

c1ccc(SCCSc2ccccc2)cc1
inactive: [1] | [2] | [3] | [4] | [10] | [6] | [7] | [9]

COc1cccc(OC)c1
inactive: [1] | [2] | [3] | [4] | [10] | [6] | [7] | [8] | [9]

C=C(C)[C@H]1CC=C(C)CC1
inactive: [1] | [4] | [5] | [10] | [6] | [8] | [9]

NC(=O)CCCCC1CCSS1 (stereo not given)
inactive: [1] | [3] | [4] | [10] | [6] | [7] | [8] | [9]

Cc1cc(C)cc(OCC2CNC(=O)O2)c1 (stereo not given)
inactive: [1] | [2] | [3] | [4] | [10] | [6] | [7] | [8] | [9]

CCCCCC[C@@H](CCC)C(=O)O
inactive: [1] | [2] | [3] | [4] | [10] | [6] | [7] | [8] | [9]

N#CC1(O)CCCCC1
inactive: [1] | [2] | [3] | [4] | [10] | [6] | [7] | [8] | [9]

CCCCCCC(=O)OCC
inactive: [1] | [2] | [3] | [4] | [10] | [6] | [7] | [8] | [9]

Cc1ccccc1Br
inactive: [1] | [2] | [3] | [4] | [10] | [6] | [7] | [8] | [9]

CC(C)CCOC(=O)CC(C)C
inactive: [1] | [3] | [4] | [10] | [6] | [7] | [9]

CCCCCCCCC=O
inactive: [1] | [2] | [4] | [5] | [6] | [7] | [8] | [9]
